In the library only some 2.2% were active in any assay of this set; here they are far more common.
OPRM1-OPRD1 ag: agonists of OPRM1-OPRD1 heterodimerization, primary screen, cell-based, luminescence; cells; AID 504326, 2011; activation, % at 9.3 µM; 0.3% of 340,000 active; Mu-type opioid receptor (Homo sapiens) + Delta-type opioid receptor (Homo sapiens), …;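 note: 0% = vehicle-treated cells and 100% = reference agonist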
HTR2A ag: mouse Htr2a agonists via beta-arrestin recruitment, primary screen, cell-based, luminescence; AID 624169, 2012; activation, % at 7.6 µM; CHO-K1 mHTR2A beta-arrestin complementation; percent of 30 µM serotonin response; 0.66% of 360,000 active;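 active = activation above a run cutoff, the mean activation of all tested compounds plus 3 SD, cut at about 14% in these data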;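 note: 0% = plate median of compound wells and 100% = 30 µM serotonin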
OPRM1-OPRD1 inv: inverse agonists of MOR-DOR heterodimerization, primary screen, cell-based, luminescence | 0.21% of 340,000 active | inhibition, % at 9.3 µM | cell-based MOR-DOR heterodimer luminescence, inverse agonism | Mu-type opioid receptor (Homo sapiens) + Delta-type opioid receptor (Homo sapiens), … | AID 504357, 2011; in the data active = inhibition above about 22%, passing the limit was not always enough;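 note: 0% = cells with DMSO and 100% = wells without cells with DMSO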
HGIII-sPLA2 inh: human group III sPLA2 inhibitors, primary screen, biochemical, QFRET, BODIPY PC-A2 liposome substrate | Group 3 secretory phospholipase A2 (Homo sapiens), Q9NZ20 | QFRET BODIPY PC-A2 liposome hydrolysis, fluorescence | inhibition, % at 12.2 µM | 0.56% of 370,000 active | AID 743126, 2013;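 active = inhibition above mean plus 3 SD of compounds lying within the high and low control bounds, cut at about 19% in these data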;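 note: 0% = median of test compound wells and 100% = no enzyme DMSO wells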
Target sequence (Q9NZ20 whole entry, looked up): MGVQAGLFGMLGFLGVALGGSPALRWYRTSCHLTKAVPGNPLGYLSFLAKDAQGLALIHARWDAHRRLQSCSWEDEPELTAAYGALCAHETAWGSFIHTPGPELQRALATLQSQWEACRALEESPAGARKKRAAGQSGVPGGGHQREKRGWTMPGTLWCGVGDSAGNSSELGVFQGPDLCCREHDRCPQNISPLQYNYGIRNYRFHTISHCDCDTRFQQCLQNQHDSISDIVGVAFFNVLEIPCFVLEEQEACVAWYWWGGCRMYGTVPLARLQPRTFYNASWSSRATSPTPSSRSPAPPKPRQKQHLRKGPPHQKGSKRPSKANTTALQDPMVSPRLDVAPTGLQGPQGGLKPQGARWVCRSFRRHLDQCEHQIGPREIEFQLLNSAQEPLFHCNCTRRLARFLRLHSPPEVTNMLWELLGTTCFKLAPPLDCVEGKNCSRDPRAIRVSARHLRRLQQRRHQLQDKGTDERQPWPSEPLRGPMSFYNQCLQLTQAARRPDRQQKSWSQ
HTR5A inv ag: HTR5A inverse agonists in luminescence cell assay, primary screen, counter-screen for OPRM1-OPRD1 heterodimer inverse agonist project, full-deck HTS. 0.083% of 340,000 active. HTR5A cell line, inverse agonism. inhibition, % at 9.3 µM. AID 504634, 2011; in the data active = inhibition mostly above about 23%, no sharp cut-off; inactive = mostly below about 18%;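 note: 0% = cells with DMSO and 100% = no-cell wells with DMSO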
HTR5A ag: HTR5A agonists in luminescence cell assay, primary screen, counter-screen for OPRM1-OPRD1 heterodimer agonist project, full-deck HTS; cell-based; 0.61% of 340,000 active; activation, % at 9.3 µM; AID 504692, 2011; in the data active = activation mostly above about 9.5%, no sharp cut-off; inactive = mostly below about 7.6%;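 note: 0% = cells with vehicle only and 100% = reference agonist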
MOR-DOR ag conf: agonists of MOR-DOR heterodimerization, confirmation, cell-based, luminescence. 45% of 830 active. activation, % at 9.3 µM. shares compounds with OPRM1-OPRD1 ag. cells, luminescence complementation;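 note: 0% = vehicle-treated cells and 100% = reference agonist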
HTR5A ag ctr2: HTR5A agonists in cells, counter-screen for OPRM1-OPRD1 heterodimer agonist project, cell-based, luminescence. 8% of 830 active. activation, % at 9.3 µM. HTR5A agonist counterscreen. AID 504905, 2011. shares compounds with OPRM1-OPRD1 ag; in the data active = activation above about 17%;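 note: 0% = vehicle-treated cells and 100% = reference agonist response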
* = called active by the depositor; i = inactive; · = not tested or not shown. Cut-off read from the data, not from the text of the source, unless noted: active = activation above about 18%; inactive = the rest.

SMILES	OPRM1-OPRD1 ag	HTR2A ag	OPRM1-OPRD1 inv	HGIII-sPLA2 inh	HTR5A inv ag	HTR5A ag	MOR-DOR ag conf	HTR5A ag ctr2
COc1ccccc1NC(=O)c1sc2nc(C)cc(C)c2c1N	24.5*	3.9	-121.0	3.8	-9.3	3.6	107.9*	0.8
COc1ccc(C(C(=O)NC2CCCCC2)N(C(=O)CCl)c2ccc(C)cc2)cc1 (stereo unspecified)	23.8*	3.6	-142.6	5.9	-82.2	30.8*	·	·
Cc1c(C(=O)NCC(c2ccco2)N(C)C)oc2c(Cl)cccc12 (stereo unspecified)	31.7*	-3.1	-171.2	5.5	-24.0	0.5	20.0*	30.1*
COc1ccc(CN2C(C(=O)NCC(C)C)CSCCS2(=O)=O)cc1 (stereo unspecified)	·	·	·	4.4	·	·	·	·
O=C(CSc1nc(Cc2ccccc2)nc2ccccc12)c1ccc2c(c1)OCCO2	0.3	19.4*	-1.8	-17.1	12.8	-1.6	·	·
CC(=O)c1cccc(NC(=O)CSc2nc3ccccc3c(=O)n2CCCN2CCOCC2)c1	-2.5	-7.1	9.6	-2.0	-7.5	-7.0	·	·
COc1ccc(C(C(=O)NC2CCCC2)N(C(=O)c2ccoc2C)c2ccc(C)cc2)cc1 (stereo unspecified)	4.0	-3.3	-23.6	7.2	-3.9	3.8	·	·
CCCC(NCC(O)COc1ccc(-c2ccccc2)cc1)c1ccccc1 (stereo unspecified)	22.0*	-4.1	-119.8	-27.4	16.4	11.5	12.7	7.8
Cc1cc(C)c(C)c(S(=O)(=O)N2CCN(C(=O)CNC(=O)c3ccco3)CC2)c1C	1.0	6.3	-4.0	16.7	0.1	13.7*	·	·
COC(=O)C1CN(C2CCCC2)CCS(=O)(=O)N1Cc1ccc(OC)cc1 (stereo unspecified)	·	·	·	-1.8	·	·	·	·
CCOc1ccc(C(=O)NC(=S)Nc2ccccn2)cc1[N+](=O)[O-]	-1.1	-2.1	5.0	4.2	11.2	-2.1	·	·
COc1cccc(CNC(=O)[C@H]2CCCN2C(=O)[C@H]2CCCN2C(=O)c2ccccc2)c1	·	·	·	6.3	·	·	·	·
COc1ccc(-c2sc3ccccc3c2-c2ccc(OCCN(C)C)cc2)cc1	12.3	-11.6	-66.1	-5.8	-52.1	13.8*	·	·
CCc1nnc(NC(=O)c2ccc(S(=O)(=O)N3CCc4ccccc4C3)cc2)s1	-1.2	-0.8	6.9	1.4	11.1	-3.3	·	·
O=C1CCN(Cc2ccccc2)CCN1[C@H](COc1ccccc1)Cc1ccccc1	25.2*	4.8	-140.3	-1.9	6.9	4.6	25.0*	2.4
COc1ccc(NC(=O)CSc2nc3c(c(=O)n2C)SCC3)cc1OC	-1.3	10.1	7.2	4.7	-24.2	5.3	·	·
OC1OC2COC(c3ccccc3)OC2C(O)C1O (stereo unspecified)	·	·	·	1.8	·	·	·	·
CC#CC[N+](C)(C)CCCCCCCC	-3.7	-1.4	18.9	8.2	1.0	-4.8	·	·
Cc1ccc(-c2nn(-c3cccc(F)c3)cc2CN2CCN(c3ccccn3)CC2)o1	37.3*	-3.3	-194.5	-5.8	24.2	6.0	-5.2	0.7
CCCCCCCCN1C(=O)[C@@H](CC(=O)NCc2ccc(C)o2)C[C@@]2(C(=O)OC)C1=C[C@H](COCc1ccccc1)O[C@@H]2C	·	·	·	-14.5	·	·	·	·
CN(C)C(CNC(=O)c1cccc(C(F)(F)F)c1)c1ccco1 (stereo unspecified)	18.4*	1.1	-116.7	1.1	18.3	-1.4	45.0*	0.1
COCCCNc1oc(/C=C/c2ccccc2)nc1C#N	-1.0	-9.1	4.8	-0.8	2.8	-0.8	·	·
CCOc1ccc2[nH]c3c(N4CCN(c5ccccn5)CC4)ncnc3c2c1	35.1*	3.1	-200.2	-13.6	-11.3	0.5	18.9*	7.8
O=C1NCN(c2ccccc2)C12CCN(CCCC(c1ccc(F)cc1)c1ccc(F)cc1)CC2	30.8*	-3.9	-166.3	1.3	-22.1	6.2	-0.3	5.1
O=C1Nc2ccc(Br)cc2/C1=C/C(=O)c1ccccc1	18.3*	2.6	-80.1	17.9	-17.0	4.4	6.6	0.3
SMILES	OPRM1-OPRD1 ag	HTR2A ag	OPRM1-OPRD1 inv	HGIII-sPLA2 inh	HTR5A inv ag	HTR5A ag	MOR-DOR ag conf	HTR5A ag ctr2
Nc1c(N(Cc2ccccc2)C(=O)COc2cccc(Cl)c2)c(=O)[nH]c(=O)n1Cc1ccccc1	20.6*	-3.2	-134.2	-5.7	-0.3	1.9	-1.9	-2.9
CC(C)Oc1cccc(-c2csc(N3CCC(C(N)=O)CC3)n2)c1	·	·	·	5.7	·	·	·	·
Cc1onc(-c2ccccc2)c1C(=O)Nc1nnc(C(C)C)s1	-1.3	3.2	7.3	-7.9	3.1	1.4	·	·
O=C(CN1C(=O)C2C3CCC(C3)C2C1=O)OCC(=O)c1ccccc1 (stereo unspecified)	-2.9	-4.0	14.9	-1.5	2.6	-2.3	·	·
COc1ccc(CC(=O)NCC(c2ccc(OC)cc2)N(C)C)cc1 (stereo unspecified)	31.2*	-1.6	-160.0	6.0	2.9	-1.0	2.7	0.7
Cc1ccccc1NC(=O)c1sc2nc3c(c(-c4ccco4)c2c1N)CCC3	0.3	-2.2	-2.0	5.2	10.0	0.2	·	·
O=C(OCc1ccc([N+](=O)[O-])cc1)C1CC(=O)N(Cc2ccccc2)C1 (stereo unspecified)	-1.3	-0.3	6.8	-2.7	1.8	-0.5	·	·
Cc1ccc(-c2nn(-c3cccc(F)c3)cc2CNCc2cccnc2)o1	26.1*	2.5	-132.7	0.5	-5.6	2.0	0.3	2.9
COCCN(C(=O)C1CC(=O)N(Cc2ccccc2)C1)c1nc(-c2ccc([N+](=O)[O-])cc2)cs1 (stereo unspecified)	127.5*	7.4	i	-12.6	15.3	-4.5	154.0*	0.9
C[C@H]1O[C@@H](O[C@H]2[C@@H](O)C[C@H](O[C@H]3[C@@H](O)C[C@H](O[C@H]4CC[C@@]5(C)[C@H](CC[C@@H]6[C@@H]5C[C@@H](O)[C@]5(C)[C@@H](C7=CC(=O)OC7)CC[C@]65O)C4)O[C@@H]3C)O[C@@H]2C)C[C@H](O)[C@@H]1O	64.9*	-3.6	-359.3	1.0	-93.6	28.0	2.3	104.6*
CCOc1ccc(-c2nnc(SCC(=O)Nc3ccc4c(c3)c3ccccc3n4CC)n2N)cc1	33.2*	-2.8	-176.6	1.2	-1.9	0.8	24.2*	18.7*
COCc1cn(-c2ccc3c(c2)[C@@]2(CC(=O)N(C)C2c2ccccc2)C(=O)N3CC(C)C)nn1 (stereo partly specified)	·	·	·	4.2	·	·	·	·
COCC(=O)OC1CCn2c1nc1c2C(=O)C(C)=C(NC(C)=O)C1=O (stereo unspecified)	22.6*	10.4	-110.5	-4.8	-22.2	5.8	-2.2	-4.3

Bioassay records (PubChem)
